In PubChem BioAssay (Tox21):
Values joined by “and” are separate entries in the source; they are usually repeats but may differ in a detail not shown here. Equal values may be shown once. Results filed as inconclusive are left out. Active and inactive are the calls of the source. Unless noted, calls follow the shape of the dose curve; as a rule, active = well fitted curve in the direction sought with a large enough effect in the repeat runs; inconclusive = weak or mixed curves; inactive = no such curve, though single readings can be large; an effect the other way counts as inactive or inconclusive.

Experiments:
[1] = qHTS assay for small molecules that induce genotoxicity in human embryonic kidney cells expressing luciferase-tagged ATAD5 (AID 651632); also: nearly all actives have a fitted effect of over 15% in size; also: potency is read from the fitted curve at half-maximal effect
Outline: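 Reporter cells (HEK293T) express luciferase-tagged ATAD5, a protein that accumulates after DNA damage. Treat 16 hr at 37C/5% CO2, add Amplite, wait 30 min at RT, and read luminescence.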

[2] = qHTS assay for small molecule agonists of the p53 signaling pathway - cell viability (AID 651633; calls by dose curve; also: nearly all actives have a fitted effect of over 30% in size; also: potency is read from the fitted curve at half-maximal effect)
Outline: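 p53RE-bla cells, seeded at 4,000 per well and rested 5 h at 37 C/5% CO2, received compounds in DMSO for 16 h at 37 C. CellTiter-Glo was then added, and luminescence was read after 30 min at room temperature to gauge cytotoxicity.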

[3] = qHTS assay for small molecules that induce genotoxicity in human embryonic kidney cells expressing luciferase-tagged ATAD5 - cell viability (AID 651634; calls by dose curve; also: nearly all actives have a fitted effect of over 25% in size; also: potency is read from the fitted curve at half-maximal effect)
Outline: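 Seeding of 2,000 HEK293T ATAD5-luciferase cells per well preceded pin-tool compound transfer. Plates sat 15.5 hr at 37C under 5% CO2, then fluorescence was read after 30 min with CellTiter-Fluor.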

[4] = qHTS assay for small molecule disruptors of the mitochondrial membrane potential (AID 720635); also: potency is read from the fitted curve at half-maximal effect
Outline: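 HepG2 cells (2,000/well) attached overnight at 37C, then took compound for 1 hr at 37C, 5% CO2. Mito-MPS dye was added for 30 min; fluorescence was read at 490/535 nm (monomers) and 540/590 nm (aggregates).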

[5] = qHTS assay to test for compound auto fluorescence at 590 nm (red) in HepG2 cells (AID 720674); also: % is scaled to controls: 0 for no effect and ±100 for the full control effect
Outline: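 Compound auto-fluorescence is scored relative to Rose Bengal sodium, measured at 540/590 nm in live HepG2 cultures after 1 hr compound contact (37 C, 5% CO2).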

[6] = qHTS assay to test for compound auto fluorescence at 535 nm (green) in HepG2 cells (AID 720675); also: % is scaled to controls: 0 for no effect and ±100 for the full control effect
[7] = qHTS assay to test for compound auto fluorescence at 460 nm (blue) in HEK293 cells (AID 720678); also: % is scaled to controls: 0 for no effect and ±100 for the full control effect
Outline: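 HEK293 cells (2,000 per well, medium with 10% dialyzed FBS) attached for 4-5 hr at 37C, then received compound and stood overnight at 37C, 5% CO2. Blue fluorescence was read at Ex/Em 405/460 nm and expressed relative to triamterene.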

[8] = qHTS assay to test for compound auto fluorescence at 590 nm (red) in HEK293 cells (AID 720679); also: % is scaled to controls: 0 for no effect and ±100 for the full control effect
Outline: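 HEK293 cells (2,000/well, medium with 10% dialyzed FBS) attached for 4-5 hr at 37C, received 23 nL compound and were incubated overnight at 37C, 5% CO2. Red fluorescence was then read at 540/590nm Ex/Em, referenced to Rose Bengal sodium.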

[9] = qHTS assay to test for compound auto fluorescence at 535 nm (green) in HEK293 cells (AID 720680); also: % is scaled to controls: 0 for no effect and ±100 for the full control effect
[10] = qHTS assay to test for compound auto fluorescence at 535 nm (green) in HEK293 cell free culture (AID 720682); also: % is scaled to controls: 0 for no effect and ±100 for the full control effect
Outline: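 Fluorescein serves as the green reference fluorophore; each compound's intrinsic emission at 535 nm (excitation 485 nm) is reported as an equivalent amount of that dye, measured in serum-containing DMEM without cells.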

[11] = qHTS assay to test for compound auto fluorescence at 590 nm (red) in HepG2 cell free culture (AID 720684); also: % is scaled to controls: 0 for no effect and ±100 for the full control effect
Outline: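 Red fluorescence (540 nm excitation, 590 nm emission) was measured after compound transfer into cell-free MEM supplemented with 10% FBS. Values are equivalencies against Rose Bengal sodium.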

[12] = qHTS assay to test for compound auto fluorescence at 460 nm (blue) in HepG2 cell free culture (AID 720685); also: % is scaled to controls: 0 for no effect and ±100 for the full control effect
Outline: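 Compound (23 nL) or DMSO pinned into cell-free MEM with 10% FBS; blue fluorescence read at 405/460 nm excitation/emission, expressed as auto-fluorescence equivalency to triamterene.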

[13] = qHTS assay to test for compound auto fluorescence at 535 nm (green) in HepG2 cell free culture (AID 720686); also: % is scaled to controls: 0 for no effect and ±100 for the full control effect
[14] = qHTS assay to test for compound auto fluorescence at 460 nm (blue) in HepG2 cells (AID 720687); also: % is scaled to controls: 0 for no effect and ±100 for the full control effect
Outline: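 Cells (2,000/well in MEM with 10% FBS) attached overnight at 37 C, then were exposed to compound or DMSO for 1 hr at 37 C, 5% CO2. Fluorescence read at Ex/Em 405/460 nm, expressed as triamterene-equivalent signal.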

[15] = biological target: Glucocorticoid receptor (Homo sapiens) (UniProt P04150); assay: qHTS assay to identify small molecule agonists of the glucocorticoid receptor (GR) signaling pathway (AID 720691; active = well fitted activation curve with a large enough effect in the signal ratio in the repeat runs, not every such curve was filed as active; the % refers to the signal ratio; also: % is scaled to controls: 0 for no effect and ±100 for the full control effect); settings: GR-bla HeLa, beta-lactamase reporter ratio, 18 h; activation: at 62.4 µM (top of the series)
Outline: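 Reporter read-out: fluorescence intensity following 2 h room-temperature LiveBLAzer B/G FRET substrate loading. Prior step: GR-bla HeLa cells held 4 h, then treated 18 h at 37 C.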

[16] = qHTS assay for small molecule disruptors of the mitochondrial membrane potential - cell viability (AID 720634; calls by dose curve; also: nearly all actives have a fitted effect of over 20% in size; also: potency is read from the fitted curve at half-maximal effect)
Outline: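 Measuring cytotoxicity alongside mitochondrial potential, the screen quantified ATP by luminescence in HepG2 cells after 1 hr compound incubation and a 30 min room-temperature CellTiter-Glo step.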

[17] = qHTS assay to test for compound auto fluorescence at 460 nm (blue) in HEK293 cell free culture (AID 720681); also: % is scaled to controls: 0 for no effect and ±100 for the full control effect
Outline: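 Test compounds were pinned into cell-free culture medium (DMEM with 10% FBS) and fluorescence was read directly at Ex/Em 405/460 nm. Signals were expressed as fluorescence equivalents of triamterene, with DMSO vehicle as control.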

[18] = qHTS assay to test for compound auto fluorescence at 590 nm (red) in HEK293 cell free culture (AID 720683); also: % is scaled to controls: 0 for no effect and ±100 for the full control effect
Outline: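 Tox21 10K library compounds were pinned into cell-free DMEM with 10% FBS and fluorescence was read at excitation 540 nm. Activity is expressed as Rose Bengal sodium equivalency.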

[19] = biological target: Glucocorticoid receptor (Homo sapiens) (UniProt P04150); assay: qHTS assay to identify small molecule antagonists of the glucocorticoid receptor (GR) signaling pathway (AID 720692; active = well fitted inhibition curve with a large enough effect in the signal ratio in the repeat runs, not every such curve was filed as active; the % refers to the signal ratio; also: % is scaled to controls: 0 for no effect and ±100 for the full control effect)
Outline: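 Dexamethasone (5 nM final) stimulated a stably integrated GRE-beta-lactamase reporter in HeLa cells during 18 h co-incubation with compounds; signal was quantified as fluorescence intensity of B/G FRET substrate after 2 h.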

Glucocorticoid receptor (Homo sapiens), sequence (P04150 whole entry, looked up): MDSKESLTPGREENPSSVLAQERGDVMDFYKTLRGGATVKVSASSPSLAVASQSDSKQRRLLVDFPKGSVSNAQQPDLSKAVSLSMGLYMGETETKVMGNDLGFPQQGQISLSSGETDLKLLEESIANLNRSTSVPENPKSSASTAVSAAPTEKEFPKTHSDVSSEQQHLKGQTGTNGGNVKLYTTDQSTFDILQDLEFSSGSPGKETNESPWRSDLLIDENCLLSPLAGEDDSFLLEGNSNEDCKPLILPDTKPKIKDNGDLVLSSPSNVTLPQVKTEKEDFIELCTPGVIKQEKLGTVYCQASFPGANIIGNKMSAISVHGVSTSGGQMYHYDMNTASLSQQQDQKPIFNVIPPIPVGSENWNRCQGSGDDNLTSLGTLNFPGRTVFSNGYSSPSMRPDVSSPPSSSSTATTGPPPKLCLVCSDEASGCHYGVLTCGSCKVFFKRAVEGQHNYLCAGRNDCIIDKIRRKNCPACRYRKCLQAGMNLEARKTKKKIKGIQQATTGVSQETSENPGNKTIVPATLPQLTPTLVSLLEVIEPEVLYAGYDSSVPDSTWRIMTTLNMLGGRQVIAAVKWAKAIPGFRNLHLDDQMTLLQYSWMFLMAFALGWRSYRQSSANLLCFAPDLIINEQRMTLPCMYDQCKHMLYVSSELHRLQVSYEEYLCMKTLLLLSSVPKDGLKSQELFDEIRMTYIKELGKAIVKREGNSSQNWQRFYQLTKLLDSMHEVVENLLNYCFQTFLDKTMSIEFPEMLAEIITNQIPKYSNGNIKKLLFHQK

CCCCCCCc1ccc(O)cc1
active: Potency [4] 7.7 µM
inactive: Potency [1] | Potency [2] | Potency [3] | outcome [5] | Potency [6] | Potency [7] | outcome [8] | outcome [9] | outcome [10] | outcome [11] | Potency [12] | Potency [13] | Potency [14] | Potency [15]

CC(C)=CC1C(C(=O)OC(C#N)c2cccc(Oc3ccccc3)c2)C1(C)C (configuration not stated)
inactive: Potency [1] | Potency [3] | Potency [16] | outcome [5] | Potency [6] | Potency [7] | outcome [8] | outcome [9] | Potency [17] | outcome [10] | outcome [18] | outcome [11] | Potency [12] | Potency [13] | Potency [14] | Potency [15]

Nc1ccc(N=Nc2ccccc2)cc1
active: Potency [1] 13.7 µM | Potency [3] 41.6 µM
inactive: Potency [2] | outcome [5] | Potency [6] | Potency [7] | outcome [8] | outcome [9] | Potency [17] | outcome [10] | outcome [18] | outcome [11] | Potency [12] | Potency [13] | Potency [14] | Potency [15]

CCC[CH2][Sn]([CH2]CCC)([CH2]CCC)[CH2]CCC
active: Potency [2] 43.3 µM | Potency [3] 19.3 µM | Potency [4] 4.86 µM
inactive: Potency [1] | outcome [5] | Potency [7] | outcome [8] | outcome [9] | outcome [10] | outcome [18] | outcome [11] | Potency [12] | Potency [13] | Potency [14]

O=C(Nc1ccc(F)cc1F)c1cccnc1Oc1cccc(C(F)(F)F)c1
inactive: Potency [1] | Potency [3] | Potency [16] | outcome [5] | Potency [6] | Potency [7] | outcome [9] | Potency [17] | outcome [10] | outcome [18] | outcome [11] | Potency [12] | Potency [13] | Potency [14] | Potency [15] | Potency [19]
active: Potency [4] 23.8 µM

O=[N+]([O-])C(Br)Br
inactive: Potency [1] | Potency [2] | outcome [5] | Potency [6] | Potency [7] | outcome [8] | outcome [9] | outcome [10] | outcome [11] | Potency [12] | Potency [13] | Potency [14] | Potency [15]

Oc1cc(Cl)cc(Cl)c1
inactive: Potency [1] | Potency [2] | Potency [3] | outcome [5] | Potency [6] | Potency [7] | outcome [9] | outcome [10] | outcome [18] | outcome [11] | Potency [12] | Potency [13] | Potency [14] | Potency [15]
active: Potency [4] 9.79 µM

CC(C)[C@@H](Nc1ccc(C(F)(F)F)cc1Cl)C(=O)OC(C#N)c1cccc(Oc2ccccc2)c1 (some centres not stated)
active: Potency [4] 26.3 µM
inactive: Potency [1] | Potency [2] | Potency [3] | outcome [5] | Potency [6] | Potency [7] | outcome [8] | outcome [9] | Potency [17] | outcome [10] | outcome [18] | outcome [11] | Potency [12] | Potency [13] | Potency [14]

CCNS(=O)(=O)C(F)(F)C(F)(F)C(F)(F)C(F)(F)C(F)(F)C(F)(F)C(F)(F)C(F)(F)F
inactive: Potency [1] | Potency [2] | outcome [5] | Potency [7] | outcome [8] | outcome [9] | outcome [10] | outcome [18] | outcome [11] | Potency [12] | Potency [13] | Potency [14]
active: Potency [16] 5.22 µM | Potency [4] 1.85 µM

COC(=O)c1cc(Oc2ccc(Cl)cc2Cl)ccc1[N+](=O)[O-]
inactive: Potency [1] | Potency [2] | Potency [3] | outcome [5] | Potency [6] | Potency [7] | outcome [9] | Potency [17] | outcome [10] | outcome [18] | outcome [11] | Potency [12] | Potency [13] | Potency [14] | Potency [15]

O=S1OCC2C(CO1)C1(Cl)C(Cl)=C(Cl)C2(Cl)C1(Cl)Cl (configuration not stated)
inactive: Potency [1] | Potency [3] | outcome [5] | Potency [7] | outcome [9] | Potency [17] | outcome [10] | outcome [18] | outcome [11] | Potency [12] | Potency [13] | Potency [14]
active: Potency [2] 68.7 µM and 54.4 µM

CCOP(=S)(OCC)SC(CCl)N1C(=O)c2ccccc2C1=O (configuration not stated)
inactive: Potency [1] | Potency [2] | Potency [3] | outcome [5] | Potency [6] | Potency [7] | outcome [8] | outcome [9] | Potency [17] | outcome [10] | outcome [18] | outcome [11] | Potency [12] | Potency [13] | Potency [14]

O=C(NC(=O)c1c(F)cccc1F)Nc1ccc(Oc2ccc(C(F)(F)F)cc2Cl)cc1F
inactive: Potency [1] | Potency [2] | Potency [3] | outcome [5] | Potency [6] | Potency [7] | outcome [8] | outcome [9] | Potency [17] | outcome [10] | outcome [18] | outcome [11] | Potency [12] | Potency [13] | Potency [14]

CC(C)C(Br)C(=O)NC(N)=O (configuration not stated)
inactive: Potency [1] | Potency [2] | Potency [3] | outcome [5] | Potency [6] | Potency [7] | outcome [8] | outcome [9] | outcome [10] | outcome [11] | Potency [12] | Potency [13] | Potency [14]

C[C@]12C/C(=C/O)C(=O)C[C@@H]1CC[C@@H]1[C@@H]2CC[C@@]2(C)[C@H]1CC[C@]2(C)O
inactive: Potency [1] | Potency [16] | outcome [5] | Potency [6] | Potency [7] | outcome [8] | outcome [9] | outcome [10] | outcome [18] | outcome [11] | Potency [12] | Potency [13] | Potency [14] | Potency [15]
active: Potency [2] 49 µM

COP(=O)(OC)O/C(=C\Cl)c1cc(Cl)c(Cl)cc1Cl
inactive: Potency [1] | Potency [2] | Potency [16] | outcome [5] | Potency [6] | Potency [7] | outcome [8] | outcome [9] | Potency [17] | outcome [10] | outcome [18] | outcome [11] | Potency [12] | Potency [13] | Potency [14]

COc1ccc(Cc2nccc3cc(OC)c(OC)cc23)cc1OC
inactive: Potency [1] | Potency [2] | Potency [16] | fluorescence, relative to Rose Bengal [5] 0.593% [at 18.6 µM] | fluorescence, % of fluorescein control [6] 0.0156% [at 18.6 µM] | fluorescence, % of triamterene [7] -0.311% [at 18.6 µM] | fluorescence, % of fluorescent control [8] -0.0717% [at 18.6 µM] | fluorescence, % of fluorescein [9] -0.0425% [at 18.6 µM] | fluorescence, % of fluorescent control [17] -0.0156% [at 18.6 µM] | activity change [10] -0.0465% [at 18.6 µM] | fluorescence, % of fluorescent control [18] -0.0177% [at 18.6 µM] | fluorescence, % of Rose Bengal [11] -0.262% [at 18.6 µM] | fluorescence, % of fluorescent control [12] 0.0281% [at 18.6 µM] | fluorescence, % of fluorescein control [13] -0.0438% [at 18.6 µM] | fluorescence, % of fluorescent control [14] -0.0587% [at 18.6 µM]
